The target of this assay is Estrogen receptor (Homo sapiens) (UniProt P03372). The assay is described as follows: displacement of fluorescent estrogen from ERalpha – cell-based, Cos7 ERalpha-GFP, flow cytometry, primary screen (AID 1211).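 Note: 0% = DMSO vehicle wells and 100% = no E2-Alexa633 signal left.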 The conditions noted are these: fluorescent ligand competition, stronger effect = higher value.

Structures are written as SMILES. Activity calls are given as the source filed them. The rule behind the calls is not given here.

Sequence of Estrogen receptor (Homo sapiens) (P03372 whole entry, looked up): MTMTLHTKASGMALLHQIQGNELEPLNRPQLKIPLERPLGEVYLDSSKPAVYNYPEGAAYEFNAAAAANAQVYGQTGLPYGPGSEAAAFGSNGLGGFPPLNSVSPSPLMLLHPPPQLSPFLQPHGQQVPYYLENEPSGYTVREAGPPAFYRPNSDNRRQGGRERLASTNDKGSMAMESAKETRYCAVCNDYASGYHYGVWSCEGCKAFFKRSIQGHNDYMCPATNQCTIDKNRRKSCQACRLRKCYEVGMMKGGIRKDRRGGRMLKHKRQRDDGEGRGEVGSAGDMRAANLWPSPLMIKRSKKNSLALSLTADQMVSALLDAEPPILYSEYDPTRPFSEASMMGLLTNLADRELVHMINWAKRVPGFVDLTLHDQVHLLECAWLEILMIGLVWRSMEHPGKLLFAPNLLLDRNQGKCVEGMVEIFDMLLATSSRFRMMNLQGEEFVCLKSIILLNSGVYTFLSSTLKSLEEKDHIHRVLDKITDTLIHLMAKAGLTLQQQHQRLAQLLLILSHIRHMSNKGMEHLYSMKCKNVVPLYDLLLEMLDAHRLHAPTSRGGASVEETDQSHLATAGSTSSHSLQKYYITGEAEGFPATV

As to `CC1(N2CCOCC2)CC2(O)C(=[N+]1[O-])CCc1nonc12` (stereo unspecified), the inhibition of ligand binding by setting is: (at 10 µM) 34% (inactive); (binding inhibition, at 0.1 µM) 46%.

On to `COc1ccc(-c2nc(C(N)=O)c3[nH]c(=O)n(-c4cccc(Cl)c4)c3n2)cc1OC`, for which the inhibition of ligand binding is 0% (inactive) (at 10 µM) and 6% (binding inhibition, at 0.1 µM).

`CCCN(CCC)S(=O)(=O)c1ccc(NC(=O)Cc2cccs2)cc1`: the inhibition of ligand binding by setting is: (at 10 µM) 34% (inactive); (binding inhibition, at 0.1 µM) 18%.

Consider `CCOC(=O)Cc1cc(=O)n2[nH]c(-c3ccc(C)cc3)cc2n1`, for which the inhibition of ligand binding is 0% (inactive) (at 10 µM) and 25% (binding inhibition, at 0.1 µM).

In the case of `O=C1N/C(=C\c2ccc(O)cc2)C(=O)c2ccccc21`, the inhibition of ligand binding (at 10 µM) is 30% (inactive) and the inhibition of ligand binding (binding inhibition, at 0.1 µM) was 14%.

For the compound `CCOc1ccccc1-n1nnnc1SCC(=O)NC(=O)NCc1ccco1`, the inhibition of ligand binding was 5% (inactive) (at 10 µM) and 5% (binding inhibition, at 0.1 µM).

With `O=C(Cc1cccs1)Nc1nncs1`, the inhibition of ligand binding is 33% (inactive) (at 10 µM) and 13% (binding inhibition, at 0.1 µM).

Turning to `O=C(Nc1ccc2nn(-c3ccccc3)nc2c1)c1ccc2c(c1)OCO2`, the inhibition of ligand binding (at 10 µM) was 15% (inactive) and the inhibition of ligand binding (binding inhibition, at 0.1 µM) amounted to 44%.

With `N#CC(C(=O)Nc1ccc(Cl)cc1)=C1Nc2ccccc2N1`, the inhibition of ligand binding reads like this: (at 10 µM) 48% (inactive); (binding inhibition, at 0.1 µM) 21%.

With `C/C=C/COC(=O)c1[nH]c2c(c1C)C(=O)CC(c1ccco1)C2` (stereo unspecified), the inhibition of ligand binding reads like this: (at 10 µM) 29% (inactive); (binding inhibition, at 0.1 µM) 27%.

Consider `O=C(Cn1nnc(-c2ccc3c(c2)OCO3)n1)NCc1ccco1`, for which the inhibition of ligand binding (at 10 µM) was 38% (inactive) and the inhibition of ligand binding (binding inhibition, at 0.1 µM) is 62%.

With `Cc1cnc(C(=O)OCC(=O)c2csc(N3CCCCC3)n2)cn1`, the inhibition of ligand binding by setting is: (at 10 µM) 17% (inactive); (binding inhibition, at 0.1 µM) 63%.

For the compound `CC12CCC(=O)N1C(C(=O)OCC(=O)Nc1sccc1C#N)CS2` (stereo unspecified), the inhibition of ligand binding (at 10 µM) is 47% (active) and the inhibition of ligand binding (binding inhibition, at 0.1 µM) was 89%.

As for `CCc1ccc(Nc2nc(N)nc(CSc3nnnn3-c3ccccc3)n2)cc1`, the inhibition of ligand binding is 49% (inactive) (at 10 µM) and 16% (binding inhibition, at 0.1 µM).

As for `O=c1c(OC2OC(CO)C(O)C(O)C2O)c(-c2ccc(O)c(O)c2)oc2cc(O)cc(O)c12` (stereo unspecified), the inhibition of ligand binding reads like this: (at 10 µM) 39% (inactive); (binding inhibition, at 0.1 µM) 33%.

`O=c1cc(CSc2nnc(-c3cccs3)n2Cc2ccccc2)nc2sc3ccccc3n12`: the inhibition of ligand binding (at 10 µM) is 49% (inactive) and the inhibition of ligand binding (binding inhibition, at 0.1 µM) is 28%.

For the compound `COc1ccc(N2C(=O)c3ccccc3NC2c2ccc(OC)c(COc3ccccn3)c2)cc1` (stereo unspecified), the inhibition of ligand binding (at 10 µM) was 0% (inactive) and the inhibition of ligand binding (binding inhibition, at 0.1 µM) came to 22%.

In the case of `O=C(c1cccs1)N1N=C(c2ccc(O)cc2)CC1c1ccccc1` (stereo unspecified), the inhibition of ligand binding reads like this: (at 10 µM) 58% (inactive); (binding inhibition, at 0.1 µM) 17%.

For the compound `Oc1ccccc1C1=Nc2ccccc2N=C(c2cccs2)C1`, the inhibition of ligand binding runs as follows: (at 10 µM) 1% (inactive); (binding inhibition, at 0.1 µM) 54%.

Turning to `O=C(Nc1ccc(O)cc1C(=O)O)c1ccc2c(c1)C(=O)N(Cc1ccco1)C2=O`, the inhibition of ligand binding was 33% (active) (at 10 µM) and 86% (binding inhibition, at 0.1 µM).

On to `COc1ccc(C)cc1-n1nnnc1SCC(=O)NC(=O)NCc1ccco1`, for which the inhibition of ligand binding runs as follows: (at 10 µM) 15% (inactive); (binding inhibition, at 0.1 µM) 26%.

As to `CN(C)S(=O)(=O)N(CC(=O)N(Cc1ccccc1)Cc1ccccc1)c1ccccc1`, the inhibition of ligand binding runs as follows: (at 10 µM) 23% (inactive); (binding inhibition, at 0.1 µM) 24%.

As to `O=C1/C(=C\c2ccco2)SC(=S)N1c1ccc(O)cc1`, the inhibition of ligand binding reads like this: (at 10 µM) 61% (inactive); (binding inhibition, at 0.1 µM) 31%.

Turning to `O=C(Cc1cccs1)Nc1ccc(S(=O)(=O)Nc2ncccn2)cc1`, the inhibition of ligand binding was 15% (active) (at 10 µM) and 87% (binding inhibition, at 0.1 µM).

Turning to `CCOc1ccc(Nc2oc(-c3ccccc3Cl)nc2C#N)cc1`, the inhibition of ligand binding (at 10 µM) was 29% (inactive) and the inhibition of ligand binding (binding inhibition, at 0.1 µM) came out at 35%.

With `O=C(Nc1cccc2cccc(NC(=O)c3ccco3)c12)c1ccco1`, the inhibition of ligand binding was 54% (inactive) (at 10 µM) and 46% (binding inhibition, at 0.1 µM).

As for `C/C(=N\Nc1ccc([N+](=O)[O-])cc1)c1cccc(N)c1`, the inhibition of ligand binding (at 10 µM) is 4% (inactive) and the inhibition of ligand binding (binding inhibition, at 0.1 µM) was 35%.

As for `CCc1ccc2c(c1)[C@H]1OCC[C@H]1[C@@H](c1cccs1)N2`, the inhibition of ligand binding by setting is: (at 10 µM) 0% (inactive); (binding inhibition, at 0.1 µM) 21%.

With `COc1ccccc1N1CCN(C(=O)c2ccc3nc(-c4ccco4)c(-c4ccco4)nc3c2)CC1`, the inhibition of ligand binding (at 10 µM) was 36% (active) and the inhibition of ligand binding (binding inhibition, at 0.1 µM) was 82%.

Regarding `CC(=O)c1ccc2c(c1)C1C=CCC1C(C(=O)O)N2` (stereo unspecified), the inhibition of ligand binding (at 10 µM) was 42% (inactive) and the inhibition of ligand binding (binding inhibition, at 0.1 µM) was found to be 39%.

For `CCC1=NN2C(=N)/C(=C\c3ccc(SCc4ccco4)o3)C(=O)N=C2S1`, the inhibition of ligand binding was 22% (inactive) (at 10 µM) and 10% (binding inhibition, at 0.1 µM).

With `CCOC(=O)N1CCN(S(=O)(=O)c2ccc(C(=O)Nc3nc4ccc(F)cc4s3)cc2)CC1`, the inhibition of ligand binding is, setting by setting: (at 10 µM) 34% (inactive); (binding inhibition, at 0.1 µM) 11%.

For `O=C1c2ccccc2NC(c2ccc(O)cc2)N1/N=C/c1ccc(O)cc1` (stereo unspecified), the inhibition of ligand binding (at 10 µM) was 32% (inactive) and the inhibition of ligand binding (binding inhibition, at 0.1 µM) came out at 65%.

On to `CC(C)(C)c1nnc2sc(SC/C(O)=C(\C#N)c3nc4ccccc4[nH]3)nn2c1=O`, for which the inhibition of ligand binding (at 10 µM) was 20% (inactive) and the inhibition of ligand binding (binding inhibition, at 0.1 µM) is 8%.

On to `COc1ccccc1N1CCN(C(=O)c2cc3c(s2)CCC3)CC1`, for which the inhibition of ligand binding reads like this: (at 10 µM) 41% (inactive); (binding inhibition, at 0.1 µM) 55%.

Regarding `C[C@]12CC[C@@H]3c4ccc(O)cc4C(=O)C[C@H]3[C@@H]1CC[C@@H]2O`, the inhibition of ligand binding (at 10 µM) was 78% (active) and the inhibition of ligand binding (binding inhibition, at 0.1 µM) is 88%.

As to `CCOc1ccc(CC2S/C(=N/c3ccccn3)NC2=O)cc1` (stereo unspecified), the inhibition of ligand binding reads like this: (at 10 µM) 8% (inactive); (binding inhibition, at 0.1 µM) 2%.

With `CCCOc1ccc(-c2nn(-c3ccccc3)cc2/C=C2\SC(N)=NC2=O)cc1`, the inhibition of ligand binding (at 10 µM) is 50% (inactive) and the inhibition of ligand binding (binding inhibition, at 0.1 µM) amounted to 13%.

With `CN1CCC(=NNC(=O)c2cn(-c3ccccc3)nc2-c2ccccc2)CC1`, the inhibition of ligand binding by setting is: (at 10 µM) 3% (inactive); (binding inhibition, at 0.1 µM) 11%.

As for `O=C(Nc1ccc2c(c1)nc1n2CCSC1)c1ccco1`, the inhibition of ligand binding (at 10 µM) was 20% (inactive) and the inhibition of ligand binding (binding inhibition, at 0.1 µM) was 42%.

Turning to `COc1ccc(Cn2c(=O)[nH]c3cc(C(=O)NCc4ccc5c(c4)OCO5)ccc3c2=O)cc1`, the inhibition of ligand binding was 23% (inactive) (at 10 µM) and 53% (binding inhibition, at 0.1 µM).

Regarding `Cc1ccccc1OCC1Cc2c(nc(N)c(C#N)c2N)O1` (stereo unspecified), the inhibition of ligand binding runs as follows: (at 10 µM) 31% (inactive); (binding inhibition, at 0.1 µM) 13%.

As for `Cc1ccc2c(Cl)cc(Cl)c(OCC(=O)NCc3ccco3)c2n1`, the inhibition of ligand binding (at 10 µM) was 21% (inactive) and the inhibition of ligand binding (binding inhibition, at 0.1 µM) was 18%.
